± gives the standard deviation.
Assays:
Assay in all cases: peptide microarray binding signal (635 nm), min-max normalized on array (fraction of array maximum); higher = stronger binding
Details in all cases: peptide region: H3 11-23
[1] = target: T1, HaloTag-ATRX ADD domain (163-292)
T1 chain: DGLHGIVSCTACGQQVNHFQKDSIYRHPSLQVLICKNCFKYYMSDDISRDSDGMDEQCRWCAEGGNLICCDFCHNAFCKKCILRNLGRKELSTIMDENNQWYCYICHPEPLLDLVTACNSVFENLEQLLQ
Method in brief: (§1)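 For each library, binding signal was taken as the triplicate-spot mean intensity and then min-max scaled. Spots of histone 13-mer peptide–cellulose conjugates on nitrocellulose, printed in triplicate with a Cy3 tracer, were probed for 1 h at 4°C with either biotin-labelled HaloTag reader fusions (10 nM to 1 μM) and streptavidin-Alexa Fluor 647 or rabbit histone antibodies (1:10,000 to 1:2,000) and anti-rabbit Alexa 647. Readout at 635 nm came from an Axon GenePix 4000B.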

[2] = target: HaloTag-ING2 PHD (mouse Ing2 200-280)
Method in brief: as §1

[3] = target: anti-H3K4me3 antibody ab8580
Method in brief: as §1

[4] = target: anti-H3K9me3 antibody ab8898
Method in brief: as §1

[5] = peptide modifications: H3K14me3 H3R17me2a, binder concentration: 1:2,000 dilution
[6] = peptide modifications: H3K14me3 H3R17me2a, binder concentration: 1:10,000 dilution
[7] = peptide modifications: H3K14me3 H3R17me1, binder concentration: 1:2,000 dilution
[8] = peptide modifications: H3K14me3 H3R17me1, binder concentration: 1:10,000 dilution
[9] = peptide modifications: H3K14me3 H3K18me3, binder concentration: 1:2,000 dilution
[10] = peptide modifications: H3K14me3 H3K18me3, binder concentration: 1:10,000 dilution
[11] = peptide modifications: H3K18me2, binder concentration: 1:2,000 dilution
[12] = peptide modifications: H3K18me2, binder concentration: 1:10,000 dilution
[13] = peptide modifications: H3K18ac, binder concentration: 1:2,000 dilution
[14] = peptide modifications: H3K18ac, binder concentration: 1:10,000 dilution

B1: H3 11-23 T G G Kme3 A P Rme2a K Q L A T K (peptide)
chain: TGGKAPRKQLATK
- peptide microarray binding signal ([1]; peptide modifications: H3K14me3 H3R17me2a, binder concentration: 50 nM): 0.0192 ± 0.0025
- peptide microarray binding signal ([1]; peptide modifications: H3K14me3 H3R17me2a, binder concentration: 500 nM): 0.027 ± 0.0031
- peptide microarray binding signal ([2]; peptide modifications: H3K14me3 H3R17me2a, binder concentration: 10 nM): 0.0158 ± 0.0011
- peptide microarray binding signal ([2]; peptide modifications: H3K14me3 H3R17me2a, binder concentration: 100 nM): 0.0298 ± 0.0018
- peptide microarray binding signal [3, 5]: 0.0582 ± 0.0093
- peptide microarray binding signal [3, 6]: 0.0419 ± 0.0073
- peptide microarray binding signal [4, 5]: 0.133 ± 0.0046
- peptide microarray binding signal [4, 6]: 0.0547 ± 0.0033

B2: H3 11-23 T G G Kme3 A P Rme K Q L A T K (peptide)
chain: TGGKAPRKQLATK
- peptide microarray binding signal ([1]; peptide modifications: H3K14me3 H3R17me1, binder concentration: 50 nM): 0.0176 ± 0.0022
- peptide microarray binding signal ([1]; peptide modifications: H3K14me3 H3R17me1, binder concentration: 500 nM): 0.0147 ± 0.00081
- peptide microarray binding signal ([2]; peptide modifications: H3K14me3 H3R17me1, binder concentration: 10 nM): 0.00609 ± 0.00015
- peptide microarray binding signal ([2]; peptide modifications: H3K14me3 H3R17me1, binder concentration: 100 nM): 0.00772 ± 0.00033
- peptide microarray binding signal [3, 7]: 0.00823 ± 0.00055
- peptide microarray binding signal [3, 8]: 0.00502 ± 0.00025
- peptide microarray binding signal [4, 7]: 0.0269 ± 0.0047
- peptide microarray binding signal [4, 8]: 0.0115 ± 0.00069

B3: H3 11-23 T G G Kme3 A P R Kme3 Q L A T K (peptide)
chain: TGGKAPRKQLATK
- peptide microarray binding signal ([1]; peptide modifications: H3K14me3 H3K18me3, binder concentration: 50 nM): 0.00652 ± 5.7e-05
- peptide microarray binding signal ([1]; peptide modifications: H3K14me3 H3K18me3, binder concentration: 500 nM): 0.00876 ± 0.00042
- peptide microarray binding signal ([2]; peptide modifications: H3K14me3 H3K18me3, binder concentration: 10 nM): 0.00865 ± 0.0015
- peptide microarray binding signal ([2]; peptide modifications: H3K14me3 H3K18me3, binder concentration: 100 nM): 0.0149 ± 0.0019
- peptide microarray binding signal [3, 9]: 0.45 ± 0.069
- peptide microarray binding signal [3, 10]: 0.408 ± 0.048
- peptide microarray binding signal [4, 9]: 0.18 ± 0.013
- peptide microarray binding signal [4, 10]: 0.0505 ± 0.0048

B4: H3 11-23 T G G K A P R Kme2 Q L A T K (peptide)
chain: TGGKAPRKQLATK
- peptide microarray binding signal ([1]; peptide modifications: H3K18me2, binder concentration: 50 nM): 0.00558 ± 0.00014
- peptide microarray binding signal ([1]; peptide modifications: H3K18me2, binder concentration: 500 nM): 0.0142 ± 0.0013
- peptide microarray binding signal ([2]; peptide modifications: H3K18me2, binder concentration: 10 nM): 0.004595 ± 2.3e-05
- peptide microarray binding signal ([2]; peptide modifications: H3K18me2, binder concentration: 100 nM): 0.0225 ± 0.0074
- peptide microarray binding signal [3, 11]: 0.00421 ± 0.00019
- peptide microarray binding signal [3, 12]: 0.001541 ± 1.5e-05
- peptide microarray binding signal [4, 11]: 0.00397 ± 0.00076
- peptide microarray binding signal [4, 12]: 0.00231 ± 4.2e-05

B5: H3 11-23 T G G K A P R Kac Q L A T K (peptide)
chain: TGGKAPRKQLATK
- peptide microarray binding signal ([1]; peptide modifications: H3K18ac, binder concentration: 50 nM): 0.00715 ± 0.00076
- peptide microarray binding signal ([1]; peptide modifications: H3K18ac, binder concentration: 500 nM): 0.023 ± 0.014
- peptide microarray binding signal ([2]; peptide modifications: H3K18ac, binder concentration: 10 nM): 0.0127 ± 0.0019
- peptide microarray binding signal ([2]; peptide modifications: H3K18ac, binder concentration: 100 nM): 0.0351 ± 0.016
- peptide microarray binding signal [3, 13]: 0.00259 ± 0.002
- peptide microarray binding signal [3, 14]: 0.00462 ± 0.00058
- peptide microarray binding signal [4, 13]: 0.00184 ± 8.2e-05
- peptide microarray binding signal [4, 14]: 0.00173 ± 8.8e-05

Source: the supplement of paper PMC4022240
